# Records with an inconclusive call do not appear. Activity calls are given as the source filed them. Calls follow the shape of the dose curve; as a rule, active = well fitted curve in the direction sought with a large enough effect; inconclusive = small, poorly fitted or top-dose-only effect, or another doubt; inactive = no such curve, though single readings can be large; an effect the other way counts as inactive or inconclusive.
# Target: DNA repair nuclease/redox regulator APEX1 (Homo sapiens) (UniProt P27695)
# Test: qHTS Validation Assay for Inhibitors of the Human Apurinic/apyrimidinic Endonuclease 1 (APE1) (AID 1705; also: potency is read from the fitted curve at half-maximal effect;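 as to activity change, negative = inhibition: TAMRA fluorescence gain over two minutes as APE1 cuts a quenched THF abasic duplex; % is scaled to controls: 0 for no effect and ±100 for the full control effect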)
# Settings: purified APE1 endonuclease activity, fluorescence, titration; series mostly up to 57.1 µM; activity change, negative = inhibition: at the top concentration
# Procedure, shortened: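 Fluorogenic double-stranded THF abasic-site substrate (5'-TAMRA/3'-BHQ-2), 50 nM final. Enzyme preincubated with compound 15 min at room temperature, then substrate added. Kinetic fluorescence (ex 525/em 598 nm) read three times at 60 s intervals; activity taken as third-minus-first read difference.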
# Sequence of DNA repair nuclease/redox regulator APEX1 (Homo sapiens) (P27695 whole entry, looked up): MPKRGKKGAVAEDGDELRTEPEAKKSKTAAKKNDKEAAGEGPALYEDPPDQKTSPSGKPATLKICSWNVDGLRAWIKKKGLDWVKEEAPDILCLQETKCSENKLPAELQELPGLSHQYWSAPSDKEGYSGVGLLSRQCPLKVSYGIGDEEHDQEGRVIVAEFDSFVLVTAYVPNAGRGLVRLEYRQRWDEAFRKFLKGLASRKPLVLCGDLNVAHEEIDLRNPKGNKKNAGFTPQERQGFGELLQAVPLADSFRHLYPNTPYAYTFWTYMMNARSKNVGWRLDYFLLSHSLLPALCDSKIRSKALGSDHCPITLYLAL
Compound,Potency,"activity change, negative = inhibition"
CC(C)NC[C@@H](O)COc1cccc2ccccc12,5.01 µM (active),–
C[N+]1(CCCCC[N+]2(C)CCCC2)CCCC1,–,2.1% (inactive)
CNCCC=C1c2ccccc2CCc2ccccc21,–,-0.319% (inactive)

# Tested on: not listed separately
# Test: Counterscreen for APE1 Inhibitors: Fluorescent Dye Displacement Validation Assay (AID 1707);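 also: plate controls were ThO with dsDNA and no compound for no effect and ThO without dsDNA for full effect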
# Settings: fluorescent dye displacement from DNA; series mostly up to 57.1 µM; activity change, negative = inhibition: at the top concentration
# Procedure, shortened: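 Thiazole Orange displacement from dsDNA: 250 nM ThO with 50 nM TAMRA-labelled abasic-site (tetrahydrofuran) duplex in 50 mM Tris-HCl pH7.5, 50mM NaCl, 2 mM MgCl2, 0.01% Tween-20. Loss of endpoint fluorescence (ex 480 nm, em 540 nm) flags DNA binders.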
row,Compound,"activity change, negative = inhibition"
1,CC(C)NC[C@@H](O)COc1cccc2ccccc12,0.0282% (inactive)
2,C[N+]1(CCCCC[N+]2(C)CCCC2)CCCC1,4.84% (inactive)
3,CNCCC=C1c2ccccc2CCc2ccccc21,0.457% (inactive)

# Tested on: not listed separately
# Test: qHTS for differential inhibitors of proliferation of Plasmodium falciparum line 7G8 (AID 1815);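 also: parasite growth measured after three days of incubation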; also: potency is read from the fitted curve at half-maximal effect;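 as to activity change, negative = inhibition: plate controls were vehicle wells for no effect and reference inhibitor wells for full effect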
# Settings: Plasmodium falciparum 7G8 proliferation inhibition; series mostly up to 28.7 µM; activity change, negative = inhibition: at the top concentration
Compound,Potency,"activity change, negative = inhibition"
C[N+]1(CCCCC[N+]2(C)CCCC2)CCCC1,–,10.5% (inactive)
CNCCC=C1c2ccccc2CCc2ccccc21,7.08 µM (active),–

# Tested on: not listed separately
# Test: qHTS for differential inhibitors of proliferation of Plasmodium falciparum line GB4 (AID 1816);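 also: parasite growth measured after 72 h incubation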; also: potency is read from the fitted curve at half-maximal effect;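 as to activity change, negative = inhibition: 0% = vehicle DMSO and -100% = reference inhibitor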
# Settings: Potency: Plasmodium falciparum GB4 proliferation inhibition; series mostly up to 28.7 µM; activity change, negative = inhibition: at the top concentration
Compound,Potency,"activity change, negative = inhibition"
CC(C)NC[C@@H](O)COc1cccc2ccccc12,2.51 µM (active),–
C[N+]1(CCCCC[N+]2(C)CCCC2)CCCC1,–,-4.96% (inactive)
CNCCC=C1c2ccccc2CCc2ccccc21,5.62 µM (active),–

# Tested on: not listed separately
# Test: qHTS for differential inhibitors of proliferation of Plasmodium falciparum line 3D7 (AID 1876); also: potency is read from the fitted curve at half-maximal effect;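 as to activity, negative = inhibition: parasite growth measured after three days of culture; 0% = vehicle wells and -100% = reference inhibitor wells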
# Settings: P. falciparum 3D7 proliferation inhibition; series mostly up to 28.7 µM; activity, negative = inhibition: at the top concentration
Compound,Potency,"activity, negative = inhibition"
CC(C)NC[C@@H](O)COc1cccc2ccccc12,10 µM (active),–
C[N+]1(CCCCC[N+]2(C)CCCC2)CCCC1,–,3.43% (inactive)
CNCCC=C1c2ccccc2CCc2ccccc21,11.2 µM (active),–

# Tested on: not listed separately
# Test: qHTS for differential inhibitors of proliferation of Plasmodium falciparum line Dd2 (AID 1882); also: nearly all actives have a fitted effect of over 65% in size; also: potency is read from the fitted curve at half-maximal effect;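 as to activity change, negative = inhibition: compound exposure of 72 h on infected erythrocytes; plate controls were DMSO vehicle for no effect and 0.29 µM artemisinin for full effect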
# Settings: Potency: Plasmodium falciparum Dd2 proliferation inhibition; series mostly up to 28.7 µM; activity change, negative = inhibition: at the top concentration
# Procedure, shortened: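 SYBR Green I DNA fluorescence read-out, ex 485/em 535 nm. Signals were normalized to 0.29 uM artemisinin and DMSO wells, then corrected using vehicle-only plates flanking each stack. Parasite growth ran 72 h in erythrocytes before lysis.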
Compound,Potency,"activity change, negative = inhibition"
CC(C)NC[C@@H](O)COc1cccc2ccccc12,7.94 µM (active),–
C[N+]1(CCCCC[N+]2(C)CCCC2)CCCC1,–,6.35% (inactive)
CNCCC=C1c2ccccc2CCc2ccccc21,2.82 µM (active),–

# Tested on: not listed separately
# Test: qHTS for differential inhibitors of proliferation of Plasmodium falciparum line W2 (AID 1883);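 also: parasites grown with compound for 72 h before lysis and staining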; also: potency is read from the fitted curve at half-maximal effect;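 as to activity change, negative = inhibition: 0% = vehicle wells and -100% = control inhibitor wells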
# Settings: Potency: Plasmodium falciparum W2 proliferation inhibition; series mostly up to 28.7 µM; activity change, negative = inhibition: at the top concentration
Compound,Potency,"activity change, negative = inhibition"
CC(C)NC[C@@H](O)COc1cccc2ccccc12,2.82 µM (active),–
C[N+]1(CCCCC[N+]2(C)CCCC2)CCCC1,–,3.47% (inactive)
CNCCC=C1c2ccccc2CCc2ccccc21,2.24 µM (active),–

# Tested on: not listed separately
# Test: qHTS for differential inhibitors of proliferation of Plasmodium falciparum line HB3 (AID 1886);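 also: parasites grown with compound for 72 h before SYBR Green readout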; also: potency is read from the fitted curve at half-maximal effect;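 as to activity change, negative = inhibition: plate controls were vehicle for no effect and reference inhibitor for full effect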
# Settings: Potency: Plasmodium falciparum HB3 proliferation inhibition; series mostly up to 28.7 µM; activity change, negative = inhibition: at the top concentration
Compound,Potency,"activity change, negative = inhibition"
CC(C)NC[C@@H](O)COc1cccc2ccccc12,8.91 µM (active),–
C[N+]1(CCCCC[N+]2(C)CCCC2)CCCC1,–,4.61% (inactive)
CNCCC=C1c2ccccc2CCc2ccccc21,11.2 µM (active),–
